# Measurements from the supplement of paper PMC8728848.
# The sample as a whole holds a higher share of the strongest signals than the screen did.
# B1: PX9961A-pdi-456-24-456 (Parabacteroides distasonis) (protein)
# chain: KTSSTQLPTIDAISSVADLTNAVNGVYEQQATEVGSYGAEFTLLADLRSGDFQSISTVNHAGPMYRYQTGKNDEMVYSFYKLFYNSLARLNNVLAAAENLEGADVDILKGELYAMRALYHFDLARVFAKLPSTTDMNDLGIVLSTEVYPTDYIGTRATLQQTYDQILKDIETALPLLSKDKQTGHINYWGALAIRARAYLYLEKNKEALADCKEIIASSPYKLYTRDEYIGAWDKEGTNEAIFEILVTPNYNAQRNSIGYFTHASGYGECAATESFLEELAKHPGDIRTELFAKETDNGYDGTYPQKYKGRDGQIYVNNPKVVRLSEVYLIAAEAALKAGDTSAAAGYMNTLRKNRIENYTDVASITLDDILLERRLELFTEGHTAWDAWRNGKSVNNKFVGEVKPGDYRTIMAIPIGEITVSRGQLIQNPGY
# Tests used:
# Experiment in all cases: glycan array binding signal (z-score within array); higher = stronger binding
# Settings in all cases: glycan notation: IUPAC condensed, linker removed
# [1] = molecular target: Fuc(a1-2)Gal(b1-3)GalNAc(b1-3)Gal(a1-4)Gal(b1-4)Glc
# In short: (§1)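 From the Consortium for Functional Glycomics database, 3228 arrays were curated, keeping only those whose protein sequence was available. Binding is given as a within-array Z-score averaged across arrays sharing a protein sequence and across linkers. Negative Z-scores can be read as non-binding.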
# [2] = molecular target: Fuc(a1-2)Gal(b1-3)GlcNAc6S
# In short: as §1
# [3] = molecular target: Fuc(a1-2)Gal(b1-3)[Fuc(a1-4)]GlcNAc(b1-2)Man(a1-3)[Fuc(a1-2)Gal(b1-3)[Fuc(a1-4)]GlcNAc(b1-2)Man(a1-6)]Man(b1-4)GlcNAc(b1-4)[Fuc(a1-6)]GlcNAc(b1-4)[Fuc(a1-6)]GlcNAc
# In short: as §1
# [4] = molecular target: Fuc(a1-2)Gal(b1-4)GlcNAc(b1-3)Gal(b1-4)GlcNAc(b1-3)Gal(b1-4)GlcNAc
# In short: as §1
# [5] = molecular target: Fuc(a1-2)Gal6S(b1-4)Glc6S
# In short: as §1
# Fuc(a1-2)[Gal(a1-3)]Gal = molecular target: Fuc(a1-2)[Gal(a1-3)]Gal
# In short: as §1
# [6] = molecular target: Fuc(a1-2)[GalNAc(a1-3)]Gal(b1-4)[Fuc(a1-3)]GlcNAc(b1-3)GalNAc
# In short: as §1
# [7] = molecular target: Fuc(a1-3)[Gal3S(b1-4)]GlcNAc6S
# In short: as §1
# Fuc(a1-4)GlcNAc = molecular target: Fuc(a1-4)GlcNAc
# In short: as §1
# [8] = molecular target: Gal(a1-3)Gal(b1-4)GlcNAc(b1-2)Man(a1-3)[Gal(a1-3)Gal(b1-4)GlcNAc(b1-2)Man(a1-6)]Man(b1-4)GlcNAc(b1-4)GlcNAc
# In short: as §1
# [9] = molecular target: Gal(a1-3)Gal(b1-4)[Fuc(a1-3)]GlcNAc(b1-2)Man(a1-3)[Gal(a1-3)Gal(b1-4)[Fuc(a1-3)]GlcNAc(b1-2)Man(a1-6)]Man(b1-4)GlcNAc(b1-4)GlcNAc
# In short: as §1
# Gal(a1-3)GalNAc = molecular target: Gal(a1-3)GalNAc
# In short: as §1
# [10] = molecular target: Gal(a1-4)Gal(b1-4)GlcNAc(b1-2)Man(a1-3)[Gal(a1-4)Gal(b1-4)GlcNAc(b1-2)Man(a1-6)]Man(b1-4)GlcNAc(b1-4)GlcNAc
# In short: as §1
# [11] = molecular target: Gal(a1-4)Gal(b1-4)GlcNAc(b1-3)Gal(b1-4)Glc
# In short: as §1
# [12] = molecular target: Gal(b1-3)GlcNAc(b1-3)Gal(b1-4)GlcNAc(b1-2)[Gal(b1-3)GlcNAc(b1-3)Gal(b1-4)GlcNAc(b1-6)]Man(a1-6)[Gal(b1-3)GlcNAc(b1-3)Gal(b1-4)GlcNAc(b1-2)Man(a1-3)]Man(b1-4)GlcNAc(b1-4)[Fuc(a1-6)]GlcNAc
# In short: as §1
# [13] = molecular target: Gal(b1-4)GalNAc(b1-3)[Fuc(a1-2)]Gal(b1-4)GlcNAc
# In short: as §1
# [14] = molecular target: Gal(b1-4)GlcNAc(b1-2)[Gal(b1-4)GlcNAc(b1-6)]Man(a1-6)[Gal(b1-4)GlcNAc(b1-2)Man(a1-3)]Man(b1-4)GlcNAc(b1-4)[Fuc(a1-6)]GlcNAc
# In short: as §1
# [15] = molecular target: Gal(b1-4)GlcNAc(b1-3)Gal(b1-3)GalNAc
# In short: as §1
# [16] = molecular target: Gal(b1-4)GlcNAc(b1-3)Gal(b1-4)GlcNAc(b1-2)Man(a1-3)[Gal(b1-4)GlcNAc(b1-3)Gal(b1-4)GlcNAc(b1-2)Man(a1-6)]Man(b1-4)GlcNAc(b1-4)GlcNAc
# In short: as §1
# [17] = molecular target: Gal(b1-4)GlcNAc(b1-3)Gal(b1-4)GlcNAc(b1-2)Man(a1-3)[Gal(b1-4)GlcNAc(b1-3)Gal(b1-4)GlcNAc(b1-2)Man(a1-6)]Man(b1-4)GlcNAc(b1-4)[Fuc(a1-6)]GlcNAc
# In short: as §1
# [18] = molecular target: Gal(b1-4)GlcNAc(b1-3)Gal(b1-4)GlcNAc(b1-3)Gal(b1-4)GlcNAc(b1-2)[Gal(b1-4)GlcNAc(b1-3)Gal(b1-4)GlcNAc(b1-3)Gal(b1-4)GlcNAc(b1-6)]Man(a1-6)[Gal(b1-4)GlcNAc(b1-3)Gal(b1-4)GlcNAc(b1-3)Gal(b1-4)GlcNAc(b1-2)Man(a1-3)]Man(b1-4)GlcNAc(b1-4)[Fuc(a1-6)]GlcNAc
# In short: as §1
# [19] = molecular target: Gal(b1-4)GlcNAc(b1-3)Gal(b1-4)GlcNAc(b1-3)Gal(b1-4)GlcNAc(b1-3)Gal(b1-4)GlcNAc(b1-2)Man(a1-3)[Gal(b1-4)GlcNAc(b1-3)Gal(b1-4)GlcNAc(b1-3)Gal(b1-4)GlcNAc(b1-3)Gal(b1-4)GlcNAc(b1-2)Man(a1-6)]Man(b1-4)GlcNAc(b1-4)GlcNAc
# In short: as §1
# [20] = molecular target: Gal(b1-4)GlcNAc(b1-3)Gal(b1-4)GlcNAc(b1-3)Gal(b1-4)GlcNAc(b1-3)Gal(b1-4)GlcNAc(b1-2)Man(a1-3)[Gal(b1-4)GlcNAc(b1-3)Gal(b1-4)GlcNAc(b1-3)Gal(b1-4)GlcNAc(b1-3)Gal(b1-4)GlcNAc(b1-2)Man(a1-6)]Man(b1-4)GlcNAc(b1-4)[Fuc(a1-6)]GlcNAc
# In short: as §1
# [21] = molecular target: Gal(b1-4)GlcNAc(b1-3)Gal(b1-4)GlcNAc(b1-3)Gal(b1-4)GlcNAc(b1-3)Gal(b1-4)GlcNAc(b1-3)Gal(b1-4)GlcNAc(b1-2)Man(a1-3)[Gal(b1-4)GlcNAc(b1-3)Gal(b1-4)GlcNAc(b1-3)Gal(b1-4)GlcNAc(b1-3)Gal(b1-4)GlcNAc(b1-3)Gal(b1-4)GlcNAc(b1-2)Man(a1-6)]Man(b1-4)GlcNAc(b1-4)GlcNAc
# In short: as §1
# [22] = molecular target: Gal(b1-4)GlcNAc(b1-3)Gal(b1-4)GlcNAc(b1-3)Gal(b1-4)GlcNAc(b1-3)Gal(b1-4)GlcNAc(b1-3)Gal(b1-4)GlcNAc(b1-3)Gal(b1-4)GlcNAc(b1-2)Man(a1-3)[Gal(b1-4)GlcNAc(b1-3)Gal(b1-4)GlcNAc(b1-3)Gal(b1-4)GlcNAc(b1-3)Gal(b1-4)GlcNAc(b1-3)Gal(b1-4)GlcNAc(b1-3)Gal(b1-4)GlcNAc(b1-2)Man(a1-6)]Man(b1-4)GlcNAc(b1-4)GlcNAc
# In short: as §1
# [23] = molecular target: Gal(b1-4)GlcNAc(b1-3)Gal(b1-4)GlcNAc(b1-3)GalNAc
# In short: as §1
# Gal3S(b1-4)Glc = molecular target: Gal3S(b1-4)Glc
# In short: as §1
# GalNAc(a1-3)Gal = molecular target: GalNAc(a1-3)Gal
# In short: as §1
# [24] = molecular target: GalNAc(b1-3)Gal(a1-4)Gal(b1-4)GlcNAc(b1-3)Gal(b1-4)Glc
# In short: as §1
# Glc(b1-6)Glc = molecular target: Glc(b1-6)Glc
# In short: as §1
# [25] = molecular target: GlcNAc(b1-2)Man(a1-3)[GlcNAc(b1-4)][GlcNAc(b1-2)Man(a1-6)]Man(b1-4)GlcNAc(b1-4)GlcNAc
# In short: as §1
# [26] = molecular target: GlcNAc(b1-3)Gal(b1-4)GlcNAc(b1-2)[GlcNAc(b1-3)Gal(b1-4)GlcNAc(b1-6)]Man(a1-6)[GlcNAc(b1-3)Gal(b1-4)GlcNAc(b1-2)Man(a1-3)]Man(b1-4)GlcNAc(b1-4)GlcNAc
# In short: as §1
# [27] = molecular target: GlcNAc(b1-3)Gal(b1-4)GlcNAc(b1-3)Gal(b1-4)GlcNAc(b1-3)Gal(b1-4)GlcNAc(b1-3)Gal(b1-4)GlcNAc(b1-2)Man(a1-3)[GlcNAc(b1-3)Gal(b1-4)GlcNAc(b1-3)Gal(b1-4)GlcNAc(b1-3)Gal(b1-4)GlcNAc(b1-3)Gal(b1-4)GlcNAc(b1-2)Man(a1-6)]Man(b1-4)GlcNAc(b1-4)[Fuc(a1-6)]GlcNAc
# In short: as §1
# [28] = molecular target: GlcNAc(b1-3)Gal(b1-4)GlcNAc(b1-3)GalNAc
# In short: as §1
# [29] = molecular target: GlcNAc(b1-3)Gal(b1-4)GlcNAc(b1-3)[GlcNAc(b1-3)Gal(b1-4)GlcNAc(b1-3)]GalNAc
# In short: as §1
# [30] = molecular target: Neu5Ac(a2-3)Gal(b1-3)GlcNAc(b1-2)Man(a1-3)[Neu5Ac(a2-3)Gal(b1-3)GlcNAc(b1-2)Man(a1-6)]Man(b1-4)GlcNAc(b1-4)GlcNAc
# In short: as §1
# [31] = molecular target: Neu5Ac(a2-3)Gal(b1-3)GlcNAc(b1-4)Gal(b1-4)Glc
# In short: as §1
# [32] = molecular target: Neu5Ac(a2-3)Gal(b1-3)GlcNAc(b1-6)GalNAc
# In short: as §1
# [33] = molecular target: Neu5Ac(a2-3)Gal(b1-3)GlcNAc6S
# In short: as §1
# [34] = molecular target: Neu5Ac(a2-3)Gal(b1-4)[Fuc(a1-3)]GlcNAc(b1-2)Man
# In short: as §1
# [35] = molecular target: Neu5Ac(a2-3)Gal(b1-4)[Fuc(a1-3)]GlcNAc(b1-6)[Neu5Ac(a2-3)Gal(b1-3)]GalNAc
# In short: as §1
# Neu5Ac(a2-6)Gal = molecular target: Neu5Ac(a2-6)Gal
# In short: as §1
# [36] = molecular target: Neu5Ac(a2-6)Gal(b1-4)GlcNAc(b1-2)Man(a1-3)Man(b1-4)GlcNAc(b1-4)GlcNAc
# In short: as §1
# [37] = molecular target: Neu5Ac(a2-6)Gal(b1-4)GlcNAc(b1-2)[Neu5Ac(a2-6)Gal(b1-4)GlcNAc(b1-4)]Man(a1-3)[GlcNAc(b1-4)][Neu5Ac(a2-6)Gal(b1-4)GlcNAc(b1-4)Man(a1-6)]Man(b1-4)GlcNAc(b1-4)GlcNAc
# In short: as §1
# [38] = molecular target: Neu5Ac(a2-6)Gal(b1-4)GlcNAc(b1-6)[Gal(b1-3)]GalNAc
# In short: as §1
binder,measurement,setting,value
B1,glycan array binding signal (z-score),[1],-0.216
same,glycan array binding signal (z-score),[2],0.178
same,glycan array binding signal (z-score),[3],0.196
same,glycan array binding signal (z-score),[4],-0.148
same,glycan array binding signal (z-score),[5],-0.221
same,glycan array binding signal (z-score),Fuc(a1-2)[Gal(a1-3)]Gal,1.54
same,glycan array binding signal (z-score),[6],0.753
same,glycan array binding signal (z-score),[7],-0.41
same,glycan array binding signal (z-score),Fuc(a1-4)GlcNAc,7.24
same,glycan array binding signal (z-score),[8],0.21
same,glycan array binding signal (z-score),[9],0.63
same,glycan array binding signal (z-score),Gal(a1-3)GalNAc,-0.152
same,glycan array binding signal (z-score),[10],0.514
same,glycan array binding signal (z-score),[11],0.043
same,glycan array binding signal (z-score),[12],1.83
same,glycan array binding signal (z-score),[13],-0.317
same,glycan array binding signal (z-score),[14],2.12
same,glycan array binding signal (z-score),[15],-0.575
same,glycan array binding signal (z-score),[16],2.2
same,glycan array binding signal (z-score),[17],2.48
same,glycan array binding signal (z-score),[18],2.11
same,glycan array binding signal (z-score),[19],0.035
same,glycan array binding signal (z-score),[20],6.49
same,glycan array binding signal (z-score),[21],2.59
same,glycan array binding signal (z-score),[22],7.59
same,glycan array binding signal (z-score),[23],0.087
same,glycan array binding signal (z-score),Gal3S(b1-4)Glc,-0.121
same,glycan array binding signal (z-score),GalNAc(a1-3)Gal,3.31
same,glycan array binding signal (z-score),[24],0.012
same,glycan array binding signal (z-score),Glc(b1-6)Glc,-0.218
same,glycan array binding signal (z-score),[25],-0.42
same,glycan array binding signal (z-score),[26],0.033
same,glycan array binding signal (z-score),[27],2.18
same,glycan array binding signal (z-score),[28],0.389
same,glycan array binding signal (z-score),[29],-0.009
same,glycan array binding signal (z-score),[30],-0.512
same,glycan array binding signal (z-score),[31],-0.437
same,glycan array binding signal (z-score),[32],0.343
same,glycan array binding signal (z-score),[33],0.048
same,glycan array binding signal (z-score),[34],-0.398
same,glycan array binding signal (z-score),[35],0.273
same,glycan array binding signal (z-score),Neu5Ac(a2-6)Gal,-0.046
same,glycan array binding signal (z-score),[36],-0.293
same,glycan array binding signal (z-score),[37],-0.061
same,glycan array binding signal (z-score),[38],-0.445
